# In PMC11006913:
# Legend:
# Assay in all cases: PBM; 200 nM protein, PBS
# Conditions in all cases: dsDNA, one strand shown
# [1] = target: ALX4 (Homo sapiens, UniProt Q9H161 200-286)
# [2] = target: PRRX1 (Homo sapiens, UniProt P54821 80-166, F113S)
# [3] = target: ALX4 (Homo sapiens, UniProt Q9H161 200-286, Q225E)
# [4] = target: PRRX1 (Homo sapiens, UniProt P54821 80-166)
# [5] = target: HOXB6 (Homo sapiens, UniProt P17509 132-218, K202E)
# [6] = target: T1, NKX2-6 (Homo sapiens, UniProt A6NCS4 118-204, R150C)
# T1 sequence: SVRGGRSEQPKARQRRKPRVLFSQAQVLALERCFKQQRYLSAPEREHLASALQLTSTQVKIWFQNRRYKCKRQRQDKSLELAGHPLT
# [7] = target: MSX2 (Homo sapiens, UniProt P35548 130-214, R199I)
# [8] = target: ALX3 (Homo sapiens, UniProt O95076 139-225, N203Q)
# [9] = target: MSX2 (Homo sapiens, UniProt P35548 130-214)
# [10] = target: ALX3 (Homo sapiens, UniProt O95076 139-225)
# [11] = target: ALX3 (Homo sapiens, UniProt O95076 139-225, L168Q)
# [12] = target: ALX3 (Homo sapiens, UniProt O95076 139-225, L168V)
# [13] = target: MSX2 (Homo sapiens, UniProt P35548 130-214, F161Y)
# [14] = target: ALX3 (Homo sapiens, UniProt O95076 139-225, N203S)
# [15] = target: HOXB6 (Homo sapiens, UniProt P17509 132-218)
# Sequence of HOXB6 (Homo sapiens, UniProt P17509 132-218) (P17509 132-218): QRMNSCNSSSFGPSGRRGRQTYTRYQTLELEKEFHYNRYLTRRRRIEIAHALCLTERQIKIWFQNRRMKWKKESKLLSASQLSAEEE
# Sequence of ALX4 (Homo sapiens, UniProt Q9H161 200-286) (Q9H161 200-286): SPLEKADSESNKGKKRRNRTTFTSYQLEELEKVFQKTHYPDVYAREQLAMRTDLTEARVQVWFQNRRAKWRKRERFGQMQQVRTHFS
# Sequence of PRRX1 (Homo sapiens, UniProt P54821 80-166) (P54821 80-166): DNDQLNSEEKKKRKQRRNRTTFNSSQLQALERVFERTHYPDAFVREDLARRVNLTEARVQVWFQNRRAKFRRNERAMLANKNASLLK
# Sequence of PRRX1 (Homo sapiens, UniProt P54821 80-166, F113S) (P54821 80-166 F113S): as the sequence (P54821 80-166) above, with F34S counted along it
# Sequence of HOXB6 (Homo sapiens, UniProt P17509 132-218, K202E) (P17509 132-218 K202E): as the sequence (P17509 132-218) above, with K71E counted along it
# Sequence of ALX4 (Homo sapiens, UniProt Q9H161 200-286, Q225E) (Q9H161 200-286 Q225E): as the sequence (Q9H161 200-286) above, with Q26E counted along it
# Sequence of ALX3 (Homo sapiens, UniProt O95076 139-225, N203Q) (O95076 139-225 N203Q): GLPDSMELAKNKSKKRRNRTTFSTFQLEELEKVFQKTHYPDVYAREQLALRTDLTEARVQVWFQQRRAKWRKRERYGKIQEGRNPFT
# Sequence of ALX3 (Homo sapiens, UniProt O95076 139-225, L168V) (O95076 139-225 L168V): as the sequence (O95076 139-225 N203Q) above, with L30V, Q65N counted along it
# Sequence of ALX3 (Homo sapiens, UniProt O95076 139-225) (O95076 139-225): as the sequence (O95076 139-225 N203Q) above, with Q65N counted along it
# Sequence of ALX3 (Homo sapiens, UniProt O95076 139-225, N203S) (O95076 139-225 N203S): as the sequence (O95076 139-225 N203Q) above, with Q65S counted along it
# Sequence of ALX3 (Homo sapiens, UniProt O95076 139-225, L168Q) (O95076 139-225 L168Q): as the sequence (O95076 139-225 N203Q) above, with L30Q, Q65N counted along it
# Sequence of MSX2 (Homo sapiens, UniProt P35548 130-214, F161Y) (P35548 130-214 F161Y): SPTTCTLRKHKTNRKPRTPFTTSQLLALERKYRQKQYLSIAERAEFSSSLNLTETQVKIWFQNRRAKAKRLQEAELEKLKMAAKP
# Sequence of MSX2 (Homo sapiens, UniProt P35548 130-214, R199I) (P35548 130-214 R199I): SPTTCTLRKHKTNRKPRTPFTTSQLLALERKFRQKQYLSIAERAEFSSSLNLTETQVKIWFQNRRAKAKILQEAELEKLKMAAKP
# Sequence of MSX2 (Homo sapiens, UniProt P35548 130-214) (P35548 130-214): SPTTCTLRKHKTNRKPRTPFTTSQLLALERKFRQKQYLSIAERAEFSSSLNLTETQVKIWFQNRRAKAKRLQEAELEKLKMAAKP
sequence,measurement,setting,value
CCTCGAAC,binding signal,[1],"8.02 upbm affinity estimate (log intensity, higher = more binding, comparable within an allelic series)"
same,binding signal,[2],"9.46 upbm affinity estimate (log intensity, higher = more binding, comparable within an allelic series)"
same,binding signal,[3],"8.29 upbm affinity estimate (log intensity, higher = more binding, comparable within an allelic series)"
same,binding signal,[4],"9.07 upbm affinity estimate (log intensity, higher = more binding, comparable within an allelic series)"
ATAAGCAC,binding signal,[1],"9.96 upbm affinity estimate (log intensity, higher = more binding, comparable within an allelic series)"
same,binding signal,[3],"9.46 upbm affinity estimate (log intensity, higher = more binding, comparable within an allelic series)"
ATAACCTC,binding signal,[1],"9.88 upbm affinity estimate (log intensity, higher = more binding, comparable within an allelic series)"
same,binding signal,[3],"9.24 upbm affinity estimate (log intensity, higher = more binding, comparable within an allelic series)"
CCGCGAAG,binding signal,[1],"8.14 upbm affinity estimate (log intensity, higher = more binding, comparable within an allelic series)"
same,binding signal,[3],"8.32 upbm affinity estimate (log intensity, higher = more binding, comparable within an allelic series)"
CCTAGAGA,binding signal,[1],"8.06 upbm affinity estimate (log intensity, higher = more binding, comparable within an allelic series)"
same,binding signal,[3],"8.18 upbm affinity estimate (log intensity, higher = more binding, comparable within an allelic series)"
CTCTAGGA,binding signal,[1],"8.21 upbm affinity estimate (log intensity, higher = more binding, comparable within an allelic series)"
same,binding signal,[3],"8.12 upbm affinity estimate (log intensity, higher = more binding, comparable within an allelic series)"
GGGTGACC,binding signal,[1],"8.07 upbm affinity estimate (log intensity, higher = more binding, comparable within an allelic series)"
same,binding signal,[3],"8.31 upbm affinity estimate (log intensity, higher = more binding, comparable within an allelic series)"
CCAGGACG,binding signal,[1],"8.2 upbm affinity estimate (log intensity, higher = more binding, comparable within an allelic series)"
same,binding signal,[3],"8.31 upbm affinity estimate (log intensity, higher = more binding, comparable within an allelic series)"
GCTCAAGC,binding signal,[1],"8.08 upbm affinity estimate (log intensity, higher = more binding, comparable within an allelic series)"
same,binding signal,[3],"8.25 upbm affinity estimate (log intensity, higher = more binding, comparable within an allelic series)"
AGCAGCTC,binding signal,[1],"8.01 upbm affinity estimate (log intensity, higher = more binding, comparable within an allelic series)"
same,binding signal,[3],"8.09 upbm affinity estimate (log intensity, higher = more binding, comparable within an allelic series)"
GAGGACCC,binding signal,[1],"7.88 upbm affinity estimate (log intensity, higher = more binding, comparable within an allelic series)"
same,binding signal,[2],"9.19 upbm affinity estimate (log intensity, higher = more binding, comparable within an allelic series)"
same,binding signal,[3],"7.98 upbm affinity estimate (log intensity, higher = more binding, comparable within an allelic series)"
same,binding signal,[4],"9.51 upbm affinity estimate (log intensity, higher = more binding, comparable within an allelic series)"
TCAATGAA,binding signal,[1],"10.1 upbm affinity estimate (log intensity, higher = more binding, comparable within an allelic series)"
same,binding signal,[3],"9.63 upbm affinity estimate (log intensity, higher = more binding, comparable within an allelic series)"
ACCTCCTC,binding signal,[1],"8.28 upbm affinity estimate (log intensity, higher = more binding, comparable within an allelic series)"
same,binding signal,[3],"8.12 upbm affinity estimate (log intensity, higher = more binding, comparable within an allelic series)"
TCGGCCGA,binding signal,[1],"7.94 upbm affinity estimate (log intensity, higher = more binding, comparable within an allelic series)"
same,binding signal,[3],"8.39 upbm affinity estimate (log intensity, higher = more binding, comparable within an allelic series)"
ATATGTAA,binding signal,[1],"10.2 upbm affinity estimate (log intensity, higher = more binding, comparable within an allelic series)"
same,binding signal,[3],"9.63 upbm affinity estimate (log intensity, higher = more binding, comparable within an allelic series)"
GGTGGCCA,binding signal,[1],"8.06 upbm affinity estimate (log intensity, higher = more binding, comparable within an allelic series)"
same,binding signal,[3],"8.37 upbm affinity estimate (log intensity, higher = more binding, comparable within an allelic series)"
ATTTTCTC,binding signal,[1],"10.1 upbm affinity estimate (log intensity, higher = more binding, comparable within an allelic series)"
same,binding signal,[3],"9.45 upbm affinity estimate (log intensity, higher = more binding, comparable within an allelic series)"
CGCCCTTC,binding signal,[1],"8.03 upbm affinity estimate (log intensity, higher = more binding, comparable within an allelic series)"
same,binding signal,[3],"8.24 upbm affinity estimate (log intensity, higher = more binding, comparable within an allelic series)"
CCACCGGC,binding signal,[1],"8.04 upbm affinity estimate (log intensity, higher = more binding, comparable within an allelic series)"
same,binding signal,[5],"8.97 upbm affinity estimate (log intensity, higher = more binding, comparable within an allelic series)"
same,binding signal,[3],"7.94 upbm affinity estimate (log intensity, higher = more binding, comparable within an allelic series)"
same,binding signal,[6],"9.32 upbm affinity estimate (log intensity, higher = more binding, comparable within an allelic series)"
same,binding signal,[7],"9.39 upbm affinity estimate (log intensity, higher = more binding, comparable within an allelic series)"
same,binding signal,[8],"7.68 upbm affinity estimate (log intensity, higher = more binding, comparable within an allelic series)"
same,binding signal,[9],"9.41 upbm affinity estimate (log intensity, higher = more binding, comparable within an allelic series)"
same,binding signal,[10],"7.64 upbm affinity estimate (log intensity, higher = more binding, comparable within an allelic series)"
same,binding signal,[11],"7.76 upbm affinity estimate (log intensity, higher = more binding, comparable within an allelic series)"
same,binding signal,[12],"7.67 upbm affinity estimate (log intensity, higher = more binding, comparable within an allelic series)"
same,binding signal,[13],"9.32 upbm affinity estimate (log intensity, higher = more binding, comparable within an allelic series)"
same,binding signal,[14],"7.64 upbm affinity estimate (log intensity, higher = more binding, comparable within an allelic series)"
same,binding signal,[15],"8.83 upbm affinity estimate (log intensity, higher = more binding, comparable within an allelic series)"
CCTCCTAC,binding signal,[1],"7.75 upbm affinity estimate (log intensity, higher = more binding, comparable within an allelic series)"
same,binding signal,[3],"8.06 upbm affinity estimate (log intensity, higher = more binding, comparable within an allelic series)"
CTCGATCC,binding signal,[1],"8.2 upbm affinity estimate (log intensity, higher = more binding, comparable within an allelic series)"
same,binding signal,[3],"8.33 upbm affinity estimate (log intensity, higher = more binding, comparable within an allelic series)"
GTCGGCGA,binding signal,[1],"8.22 upbm affinity estimate (log intensity, higher = more binding, comparable within an allelic series)"
same,binding signal,[2],"9.28 upbm affinity estimate (log intensity, higher = more binding, comparable within an allelic series)"
same,binding signal,[3],"8.22 upbm affinity estimate (log intensity, higher = more binding, comparable within an allelic series)"
same,binding signal,[4],"9.44 upbm affinity estimate (log intensity, higher = more binding, comparable within an allelic series)"
CTCCGGCC,binding signal,[1],"8.03 upbm affinity estimate (log intensity, higher = more binding, comparable within an allelic series)"
same,binding signal,[3],"8.06 upbm affinity estimate (log intensity, higher = more binding, comparable within an allelic series)"
CCCTCACG,binding signal,[1],"8.1 upbm affinity estimate (log intensity, higher = more binding, comparable within an allelic series)"
same,binding signal,[3],"8.28 upbm affinity estimate (log intensity, higher = more binding, comparable within an allelic series)"
ATTAACCA,binding signal,[1],"12.4 upbm affinity estimate (log intensity, higher = more binding, comparable within an allelic series)"
same,binding signal,[3],"11.3 upbm affinity estimate (log intensity, higher = more binding, comparable within an allelic series)"
CCTGCAGG,binding signal,[1],"8.12 upbm affinity estimate (log intensity, higher = more binding, comparable within an allelic series)"
same,binding signal,[5],"9.05 upbm affinity estimate (log intensity, higher = more binding, comparable within an allelic series)"
same,binding signal,[3],"8.04 upbm affinity estimate (log intensity, higher = more binding, comparable within an allelic series)"
same,binding signal,[15],"8.92 upbm affinity estimate (log intensity, higher = more binding, comparable within an allelic series)"
CGACATCC,binding signal,[1],"7.95 upbm affinity estimate (log intensity, higher = more binding, comparable within an allelic series)"
same,binding signal,[3],"8.23 upbm affinity estimate (log intensity, higher = more binding, comparable within an allelic series)"
CTTCCCGC,binding signal,[1],"8.12 upbm affinity estimate (log intensity, higher = more binding, comparable within an allelic series)"
same,binding signal,[5],"9.12 upbm affinity estimate (log intensity, higher = more binding, comparable within an allelic series)"
same,binding signal,[3],"8.22 upbm affinity estimate (log intensity, higher = more binding, comparable within an allelic series)"
same,binding signal,[15],"9.02 upbm affinity estimate (log intensity, higher = more binding, comparable within an allelic series)"
